# Cruzain noTriton – blocks cruzain activity in detergent-free assay; purified cruzain, Z-FR-AMC fluorescence, no detergent; Potency, µM, for the others: max response, negative = inhibition, most hits filed as inhibitors; actives 2.3% (n = 200,000);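 note: plate controls were enzyme without inhibitor for no effect and buffer without enzyme for full effect; nearly all actives have a fitted effect of over 40% in size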
# Target sequence (P25779 123-467 limits assumed): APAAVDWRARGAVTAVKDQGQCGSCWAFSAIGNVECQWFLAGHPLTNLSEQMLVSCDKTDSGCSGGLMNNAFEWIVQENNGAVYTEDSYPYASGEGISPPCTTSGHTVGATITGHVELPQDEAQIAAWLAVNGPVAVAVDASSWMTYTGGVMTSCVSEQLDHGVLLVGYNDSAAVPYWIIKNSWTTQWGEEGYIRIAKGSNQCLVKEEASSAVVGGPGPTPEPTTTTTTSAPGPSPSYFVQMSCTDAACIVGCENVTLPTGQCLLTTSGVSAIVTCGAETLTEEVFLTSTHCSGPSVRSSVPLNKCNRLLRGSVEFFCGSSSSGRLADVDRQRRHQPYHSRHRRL
#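 Detergent-free condition (0.00005% Triton X-100) in acetate buffer pH 5.5 with DTT. 1.5 nM enzyme and compound were pre-mixed 15 min, then 2 uM Z-FR-AMC substrate added; reaction progress from fluorescence change between first and third reads (60 s).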
# Cruzain Triton – cruzain (T. cruzi) inhibition with detergent; actives 0.43% (n = 200,000); AID 1478; purified cruzain, Z-FR-AMC fluorescence, 0.01% Triton; Potency, µM, without a hit: max response, negative = inhibition, actives largely listed as inhibitors;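 note: plate controls were neutral wells for no effect and buffer without enzyme for full effect; nearly all actives have a fitted effect of over 40% in size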
#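 Cruzain (1.5 nM) preincubated 15 min at RT with compound in 100 mM sodium acetate pH 5.5, 5 mM DTT, 0.01% Triton X-100. Reaction started with 2 uM Z-FR-AMC; AMC fluorescence (ex 360/em 450 nm) change over 60 s gave rate.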
# * marks the source's active call; other numbers are inactive results; u = inconclusive; ! = not confirmed by another sample. Rows were chosen to be rich in hits. Some 2.6% of all compounds tested hit in one or more screens of this group. Calls come from the whole dose curve; as a rule, active = well fitted curve in the direction sought with a large enough effect; inconclusive = small, poorly fitted or top-dose-only effect, or another doubt; inactive = no such curve, though single readings can be large; an effect the other way counts as inactive or inconclusive. Potency is the fitted concentration of half-maximal effect.
SMILES,Cruzain noTriton,Cruzain Triton
O=C(NCc1cccc(Cl)c1)c1ccc2c(c1)nc1n2CCOC1,-3%,1%
COc1ccc(N2CCN(Cc3cc(=O)oc4cc(-c5ccccc5)c(O)cc34)CC2)cc1,u,0%
O=C(Nc1ccc(-c2nc3ccccc3o2)c(O)c1)c1cc(Cl)ccc1Cl,12%,0%
CCCCOC(=O)c1ccc(NS(=O)(=O)c2c(C)nc3scc(C)n3c2=O)cc1,19%,-11%
COc1ccc(C(=O)N/N=C/c2ccc(OC)c(CN3CCN(c4ccc(F)cc4)CC3)c2)cc1,6%,-10%
COc1ccc(N2CCC(CNS(=O)(=O)c3cccc(C(F)(F)F)c3)C2)cc1 (stereo not given),25µM*,-5%
CCCCNC(=O)NS(=O)(=O)c1ccc(C)cc1,8%,-1%
CNS(=O)(=O)c1cccc(C(=O)OCC(=O)/C=C2/N(C)c3ccccc3C2(C)C)c1,3%,-14%
CCc1cccc(NC(=O)Cn2c(C(=O)OC)cc3sc(Cl)cc32)c1,11%,0%
CCCN(C(=O)Cn1cnc2onc(-c3ccc(F)cc3)c2c1=O)c1cccc(Cl)c1,10%,3%
O=C(CSc1nc2c(c(=O)[nH]1)CN(Cc1ccc(F)cc1)CC2)Nc1cccc(C(F)(F)F)c1,1%,-4%
CCCn1c(CCNC(=O)c2cccs2)nc2ccccc21,15%,16µM*
Cc1ccc(CNC(=O)Cc2nc3nc(C)cc(C)n3n2)cc1,-5%,1%
Cc1ccc(N=Cc2c(O)n(-c3cc(Cl)ccc3N3CCOCC3)c(=O)c3ccccc23)cc1C,6.3µM*,-1%
Nc1nc2c(ncn2C2CC(O)C(CO)O2)c(=O)[nH]1 (stereo not given),-4%,5%
O=C(c1cccc(Cl)c1)n1nc(-c2cccnc2)nc1NCc1ccccc1,-14%,-3%
CCCCCCn1c(O)c(/C=C2\C=NN=C2c2ccccc2)sc1=S,16µM*,2%
COc1ccc(/C=C2\SC(=S)N(CCC(=O)NC3=NCCS3)C2=O)cc1OC,-15%,-12%
Cc1cc(-c2nnc3n2N=C(c2ccc(-c4ccccc4)cc2)CS3)n[nH]1,25µM*,-10%
C=CCC(C)(O)c1ccccc1 (stereo not given),-4%,4%
Cc1ccc(N2CCN(S(=O)(=O)c3cccc4ccccc34)CC2)cc1Cl,-20%,-1%
Cc1ccc(-c2csc3ncnc(SCC(=O)c4ccc5c(c4)OCCO5)c23)cc1,10µM*,4%
O=C(CSc1nnc(-c2ccc(F)cc2)c2ccccc12)Nc1cccc(Cl)c1,16µM*,-4%
CCOC(=O)c1sc(N2C(=O)c3oc4ccccc4c(=O)c3C2c2ccc(C(C)(C)C)cc2)nc1C (stereo not given),1%,-2%
Cc1sc(NC(=O)/C=C/C(=O)O)c(C(N)=O)c1-c1ccc(C(C)(C)C)cc1,-2%,-8%
SMILES,Cruzain noTriton,Cruzain Triton
CCn1c2ccccc2c2cc(NC(=O)c3cccc([N+](=O)[O-])c3)ccc21,-4%,4%
COc1ccc(C2C(C(=O)Nc3ccc(C)cc3C)=C(C)Nc3nc(SC)nn32)cc1OC (stereo not given),-4%,0%
CCCn1c(NC(=S)Nc2ccccc2)nc2ccccc21,6%,4%
CN(C)c1ccc(CN(Cc2ccco2)C(=O)c2ccc(F)cc2)cc1,-11%,-7%
CC(C)n1cc(/C=C2/SC(=O)N(CC(=O)Nc3ccc4c(c3)OCO4)C2=O)c2ccccc21,10µM*,2%
CCCN(CCC)c1nc(N)c(C#N)c(CC#N)c1C#N,-15%,-6%
O=C(c1cc2c(ccc3ccccc32)oc1=O)N1CCCC1,u,-27%
O=C(CN(Cc1ccco1)C(=O)Cn1nnc(-c2cccs2)n1)NCc1ccccc1,-1%,-1%
CCOc1ccc(Sc2cc(C(=O)NCc3ccccc3Cl)c3ccccc3n2)cc1,1%,1%
CCn1c2ccccc2c2cc(NC(=O)c3ccc(C)c([N+](=O)[O-])c3)ccc21,25µM*,-3%
Cc1cccc(Oc2sc(C(=O)c3ccccc3)c(N)c2C#N)c1C,u,-6%
Cc1cccc(N2CCN(C(c3ccc(F)cc3)c3nnc(-c4ccccc4)o3)CC2)c1C (stereo not given),u,-3%
CCCC(=O)Nc1nc(C)c(-c2csc(Nc3ccc(Cl)cc3)n2)s1,13µM*,-3%
Cc1sc(NC(=O)c2cccs2)nc1-c1ccccc1,2%,-8%
Cc1ccc(C)c2[nH]c(=O)c(CN(Cc3cccs3)C(=S)NCc3ccco3)cc12,20µM*,-2%
Cc1cc(/C=N/NC(=O)Cn2c3ccccc3c(=O)c3ccccc32)c(C)n1-c1ccccc1,16µM*,-4%
COc1ccc(CN(C(=O)CSc2nnc(-c3ccccc3C)o2)c2ccc(F)cc2)cc1,-9%,-5%
COc1ccc(-c2cc3ccccc3oc2=O)cc1NC(=O)c1ccc(Br)o1,25µM*,-21%
Cc1nc(-c2ccc(C)c(N3CCN(C(=O)Nc4ccc(Br)cc4)CC3)c2)no1,-29%,-3%
COc1ccc(CCNC(=O)c2ccc3c(c2)N(Cc2cccc(Cl)c2)C(=O)c2ccccc2S3=O)cc1OC (stereo not given),-12%,-2%
CCN(CCCNC(=O)c1nn(-c2ccc(OC)cc2)c(=O)c2c1c1ccccc1n2C)c1cccc(C)c1,-15%,1%
CC(/C=C/c1ccc(O)cc1)=N/O,7.9µM*,22µM*
Cc1nn(-c2ccccc2)c(N2CCCC2)c1/C=N/NC(=O)c1cc(-c2cccs2)nc2ccccc12,10µM*,-5%
COc1ccc(CNC(=O)c2cc(-c3cccs3)nc3ccccc23)c(OC)c1,-2%,-11%
COc1cccc(-n2c(SCC(=O)Nc3cccc(Cl)c3)nc3c(oc4ccccc43)c2=O)c1,13µM*,-3%
SMILES,Cruzain noTriton,Cruzain Triton
Cc1oc(/N=C/c2c(O)ccc3ccccc23)c(C#N)c1C,13µM*,-10%
N#Cc1c(-c2cccnc2)c2c([nH]c1=S)CCCC2,-1%,-2%
COc1ccc(N=C2NC(=O)S/C2=C\c2ccc(N(C)C)cc2)cc1,u,-3%
OC1(C(O)(c2ccc(-c3ccccc3)cc2)c2ccc(-c3ccccc3)cc2)CCCCC1,-2%,12%
Cc1cccc(NC(=O)CSc2cn(CC(=O)N3CCCC3)c3ccccc23)c1C,-14%,-3%
Cc1ccc(S(=O)(=O)CC(=O)Nc2sc3c(c2C#N)CCCCC3)cc1,-10%,-3%
CCOc1cc(/C=N/N=C(/N)c2nonc2N)cc(Br)c1OCc1ccc(Cl)cc1,4µM*,2%
O=C(CNc1ccc2ccccc2c1)N/N=C/c1cc2ccccc2nc1Cl,25µM*,-14%
O=C(/C=C/c1cccs1)N1CCN(c2ccccc2F)CC1,-6%,-6%
COc1cccc(-c2nn(-c3ccccc3)cc2C(=O)O)c1,-1%,4%
COc1ccc(S(=O)(=O)c2c(Nc3c(C)cccc3C)sc(C(=O)c3ccc(F)cc3)c2N)cc1,6.3µM*,5%
CC(C)c1ccc(/C=C/C(=O)NC2CCCCC2)cc1,8%,-2%

# Screens (PubChem BioAssay)
